Data on 11 compounds can be found in PubChem BioAssay.

Assay [1] in a line: HepG2 liver cancer cell viability effects, profiling panel, resazurin fluorescence, 24 h, PK04 Diversity Set (AID 1172). Further: test concentration not given here. The settings on record: higher = more signal.
A short description of assay [2]: basal S. cerevisiae growth modulation, no modifier, primary screen, OD600, strain BY4716, 24 h, basal condition (AID 1173). Particulars: OD600, 24 h, higher = more signal, called active from +8 up or from −8 down.
Assay [3] in a line: MM1S myeloma cell viability, profiling panel, resazurin fluorescence, basal, 24 h, PK04 Diversity Set (AID 1174). Further: test concentration not given here. The settings on record: higher = more signal, called active from +8 up or from −8 down.
Assay [4] deals with Dihydroorotate dehydrogenase (quinone), mitochondrial (Plasmodium falciparum (isolate 3D7)) (UniProt Q08210). Description: PfDHODH enzyme inhibitors, primary screen, biochemical, C-terminal His tag, absorbance 600 nm (AID 1175).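 Further: recombinant parasite enzyme with a five histidine tag at its C terminus; test concentration not given here.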 The settings on record: DCIP absorbance 600 nm, higher = more signal, called active from +8 up or from −8 down.
Dihydroorotate dehydrogenase (quinone), mitochondrial (Plasmodium falciparum (isolate 3D7)), sequence (Q08210 whole entry, looked up): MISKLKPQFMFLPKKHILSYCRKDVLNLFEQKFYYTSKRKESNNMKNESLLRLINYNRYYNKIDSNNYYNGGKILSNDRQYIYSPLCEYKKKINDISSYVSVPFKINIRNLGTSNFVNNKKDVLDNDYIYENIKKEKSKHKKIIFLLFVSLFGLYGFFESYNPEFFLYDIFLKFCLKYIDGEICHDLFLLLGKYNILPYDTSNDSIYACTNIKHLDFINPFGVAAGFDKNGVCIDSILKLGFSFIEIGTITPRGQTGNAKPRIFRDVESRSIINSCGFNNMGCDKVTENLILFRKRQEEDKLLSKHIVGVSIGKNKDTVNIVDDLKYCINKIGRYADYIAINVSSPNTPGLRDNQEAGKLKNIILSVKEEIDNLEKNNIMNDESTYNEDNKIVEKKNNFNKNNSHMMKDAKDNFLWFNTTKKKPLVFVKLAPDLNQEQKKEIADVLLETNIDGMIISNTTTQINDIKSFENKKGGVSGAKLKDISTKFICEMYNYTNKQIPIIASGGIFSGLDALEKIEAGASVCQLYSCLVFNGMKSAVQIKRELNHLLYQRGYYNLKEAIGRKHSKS
A short description of assay [5]: P. aeruginosa biofilm formation inhibitors, primary screen, strain PAO1, LB-PBS medium, absorbance 600 nm (AID 1176). Further: test concentration not given here. The settings on record: P. aeruginosa PAO1 growth/biofilm, A600, 12 h; higher = more signal.
A short description of assay [6]: S. cerevisiae RM11-1a growth modifiers, primary screen, strain RM11-1a, OD600, basal, 24 h (AID 1177).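 Further: cultures grown under basal conditions with no added stressor; test concentration not given here.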 Particulars: OD600, 24 h, higher = more signal, called active from +8 up or from −8 down.
Assay [7] in a line: E. coli acrAB mutant growth effects, primary screen, E. coli filamentation inducers, strain DRC39, OD650, 24 h (AID 1178).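 Further: growth measured as culture turbidity by optical density at 650 nm; test concentration not given here.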 The settings on record: higher = more signal, called active from +8 up or from −8 down.
Assay [8] in a line: E. coli acrAB mutant growth effects, primary screen, E. coli filamentation inducers, strain DRC39, OD650, 48 h (AID 1179).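 Further: screen aims at cell division blockers that make cells filament.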 Particulars: E. coli DRC39 delta-acrAB growth, higher = more signal, called active from +8 up or from −8 down.
Assay [9] can be described thus: RPMI8226 myeloma cell viability, profiling panel, resazurin fluorescence, basal, 24 h, PK04 Diversity Set (AID 1180).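 Further: RPMI8826 multiple myeloma cell line at 5000 cells per well; test concentration not given here.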 The settings on record: higher = more signal.
The target of assay [10] is E3 ubiquitin-protein ligase XIAP (Homo sapiens) (UniProt P98170). Description: XIAP binders, primary screen, biophysical, small-molecule microarray, fluorescence 635 nm (AID 1181).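 Further: score merges 667 nm emission and signal to noise over triplicate slides.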 The settings on record: small-molecule microarray binding, higher = more signal.
E3 ubiquitin-protein ligase XIAP (Homo sapiens), sequence (P98170 whole entry, looked up): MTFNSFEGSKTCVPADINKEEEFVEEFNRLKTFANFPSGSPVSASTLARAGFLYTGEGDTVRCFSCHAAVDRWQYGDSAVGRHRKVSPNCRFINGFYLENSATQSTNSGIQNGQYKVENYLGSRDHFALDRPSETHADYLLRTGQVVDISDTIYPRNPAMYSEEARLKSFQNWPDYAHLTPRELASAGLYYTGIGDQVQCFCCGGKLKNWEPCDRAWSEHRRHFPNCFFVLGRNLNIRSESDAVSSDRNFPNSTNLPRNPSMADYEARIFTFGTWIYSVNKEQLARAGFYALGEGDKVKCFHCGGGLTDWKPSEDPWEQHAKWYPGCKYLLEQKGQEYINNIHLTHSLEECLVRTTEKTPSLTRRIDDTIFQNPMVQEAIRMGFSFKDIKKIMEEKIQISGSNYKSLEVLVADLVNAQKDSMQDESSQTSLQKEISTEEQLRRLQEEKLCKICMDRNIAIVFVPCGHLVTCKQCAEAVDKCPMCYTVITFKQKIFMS

Active and inactive are the calls of the source. Unless noted, how the calls were made is not given here.

In the case of `CON=C(C)CCC(=O)OC[C@H]1O[C@H](c2ccccc2)C=C[C@@H]1Oc1ccc(OC)cc1`, the z-score is 0.0444 in [1]; 0.831 (inactive) in assay [2]; 0.289 (inactive) in assay [3]; 0.0981 (inactive) in assay [5]; 1.44 (inactive) in assay [6]; 0.732 (inactive) in assay [7]. For the same compound, the z-score was -1.76 (inactive) in assay [8] and 0.268 in assay [9]. Moreover, the composite z-score in assay [4] is -0.0389 (inactive); in [10], 0.0619.
Consider `CC(C)CON=C1C[C@@H](O)[C@@H](O)[C@@H]2[C@@H]3C(=O)N(c4cccc(Oc5ccccc5)c4)C(=O)[C@@H]3CC[C@@H]12`, for which the z-score in assay [1] is -0.271; in [2], -1.81 (inactive); in assay [3], -1.5 (inactive); in assay [5], 0.659 (inactive); in [6], -1.86 (inactive); in [7] it was -0.321 (inactive). Moreover, the z-score in assay [8] is -0.791 (inactive); in assay [9] it was -0.0778. In addition, the composite z-score was -1.71 (inactive) in [4] and 0.125 in assay [10].
For `COC(=O)CC=C[C@@H](C)[C@@H](C=NO[C@@H](C)c1cn([C@H](CO)Cc2ccccc2)nn1)NS(=O)(=O)c1ccc(C)cc1`, the z-score in assay [1] is -1.21; in [2] it was -0.913 (inactive); in assay [3], -0.412 (inactive); in assay [5] it was -1.54 (inactive); in assay [6], -2.06 (inactive); in assay [7] it was 0.196 (inactive). Also, the values for the z-score in [8] and in assay [9] were 0.364 (inactive) and -0.808, respectively. Besides, the figures for the composite z-score in [4] and in assay [10] were -1.16 (inactive) and -0.349, respectively.
Take `CC(C)CON=C1C[C@@H](O)[C@@H](O)[C@@H]2[C@@H]3C(=O)N(C4CCCCC4)C(=O)[C@@H]3CC[C@@H]12`: the z-score in [1] was -0.577; in assay [2] it was -4.72 (inactive); in assay [3], 0.119 (inactive); in [5], -0.294 (inactive); in [6] it was 0.523 (inactive); in [7], -0.3 (inactive). The z-score in [8] was -1.17 (inactive); in assay [9], -0.0596. Also, the composite z-score was -0.508 (inactive) in assay [4] and 0.0159 in [10].
Take `CON=C[C@@H](NS(=O)(=O)c1ccc(C)cc1)[C@H](C)C=CCC(=O)OC`: the z-score in assay [1] was 0.27; in assay [2], -0.146 (inactive); in [3], -0.548 (inactive); in [5], -0.291 (inactive); in [6], 0.475 (inactive); in assay [7], 0.717 (inactive). Moreover, the z-score in assay [8] is -0.761 (inactive); in assay [9], -0.484. Besides, the composite z-score in assay [4] is 0.244 (inactive); in assay [10], -0.0773.
`CCOC(=O)NN=C1C[C@@H](O)[C@@H](O)[C@@H]2[C@@H]3C(=O)N(c4cccc(Oc5ccccc5)c4)C(=O)[C@@H]3CC[C@H]12`: the z-score in [1] is 0.287; in assay [2] it was -0.946 (inactive); in [3], -1.12 (inactive); in [5], 1.05 (inactive); in assay [6], -1.39 (inactive); in [7] it was 0.0624 (inactive). The results for the z-score in assay [8] and in [9] were -0.642 (inactive) and 0.529, respectively. Besides, the composite z-score in assay [4] is -1.59 (inactive); in assay [10] it was -0.106.
On to `COC(=O)[C@H](C)NC(=O)CCC1CC(OC(=O)NCc2cccc3ccccc23)CC2(CCCC(COC(=O)NCC(c3ccccc3)c3ccccc3)O2)O1` (stereo not given in full), for which the z-score in assay [1] was 1.64; in [2], -0.425 (inactive); in [3], 0.945 (inactive); in [5], -1.24 (inactive); in assay [6], 0.15 (inactive); in [7] it was 0.0127 (inactive). Besides, the z-score in assay [8] was 0.393 (inactive); in [9] it was 1.04. The composite z-score in [4] is 0.0975 (inactive); in assay [10] it was -0.108.
Consider `CON=CC[C@@H]1C=C[C@H](OC(C)=O)[C@@H](COC(C)=O)O1`, for which the z-score was -0.144 in assay [1]; -0.0768 (inactive) in assay [2]; 0.0181 (inactive) in assay [3]; -0.0903 (inactive) in [5]; 0.964 (inactive) in assay [6]; 0.736 (inactive) in assay [7]. The z-score is -1.17 (inactive) in assay [8] and -0.143 in [9]. Also, the values for the composite z-score in [4] and in assay [10] were -1.1 (inactive) and 0.502, respectively.
With `O=C1[C@H]2[C@H]3[C@H](O)[C@H](O)CC(=NOC[C@@H](O)COCc4ccco4)[C@H]3CC[C@H]2C(=O)N1C[C@@H]1CCCO1`, the z-score in assay [1] is 0.639; in [2] it was 0.0107 (inactive); in assay [3], -0.324 (inactive); in assay [5] it was 0.07 (inactive); in assay [6], -0.0915 (inactive); in assay [7], -0.481 (inactive). The z-score is -0.467 (inactive) in [8] and 0.15 in assay [9]. The composite z-score in assay [4] was -0.199 (inactive); in assay [10], -0.217.
Consider `Cc1cc2c(c(=O)o1)[C@@H](O)[C@H]1O[C@H]1C2=O`, for which the z-score in [1] is -0.721; in assay [2], -0.582 (inactive); in assay [3], 0.166 (inactive); in assay [5], -0.67 (inactive); in [6] it was 0.322 (inactive); in [7], -0.729 (inactive). The z-score in [8] is -1.26 (inactive); in assay [9] it was -0.535. For the same compound, the composite z-score in [4] was 0.664 (inactive); in assay [10], 0.13.
As for `CC1O[C@H]2C3=C(C(=O)[C@@H]4O[C@@H]4[C@H]3O)[C@@H]1C1[C@@H](C)OC=C3[C@H](O)C4O[C@@H]4C(=NOCc4ccccc4)[C@]312` (stereo not given in full), the z-score in assay [1] was -1.04; in assay [2], -0.456 (inactive); in assay [3] it was -4.85 (inactive); in assay [5], -0.364 (inactive); in [6], 0.543 (inactive); in assay [7], 0.158 (inactive). Moreover, the z-score in assay [8] was -0.123 (inactive); in assay [9] it was -2.84. Further, the composite z-score in [4] was 0.0953 (inactive); in [10], 0.215.
